Assay results reported in PubChem BioAssay.
Activity calls are given as the source filed them.

Columns and labels:
[1] = optical density shifts of acrAB sulA E. coli – strain DRC41, OD650, 48 h, E. coli filamentation inducer project, primary screen (AID 1152); details: higher = more signal, called active from +8 up or from −8 down;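 also: E. coli MC1000 strain DRC41 lacking acrAB efflux pump and sulA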
[2] = probe aLefty1 binding on compound microarray – biochemical, small-molecule microarray, 635/667 nm fluorescence, primary screen (AID 1153); details: higher = more signal;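 also: score merges spot fluorescence with signal-to-noise ratio from the scanned slide images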
[3] = plasmodial surface anion channel blockers, osmotic lysis – cell-based, P. falciparum Indochina, OD700, 1 h, primary screen (AID 1154); details: P. falciparum Indochina infected RBC osmotic lysis, higher = more signal, called active from +8 up or from −8 down
[4] = plasmodial surface anion channel blockers, osmotic lysis – cell-based, P. falciparum Indochina, OD700, 2 h, primary screen (AID 1155);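 also: lysis reports solute entry through the parasite surface anion channel PSAC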; details: P. falciparum Indochina infected erythrocytes, higher = more signal, called active from +8 up or from −8 down
[5] = changes in parasitized red cell lysis, either direction – P. falciparum Indochina, OD700, 3 h, PSAC antagonist project, primary screen (AID 1156); details: P. falciparum-infected erythrocytes, osmotic lysis, higher = more signal, called active from +8 up or from −8 down
[6] = plasmodial surface anion channel blockers, osmotic lysis – cell-based, P. falciparum Indochina, OD700, 18 h, primary screen (AID 1157); details: P. falciparum Indochina infected erythrocytes, osmotic lysis OD700, 18 h; higher = more signal, called active from +8 up or from −8 down
[7] = S6 kinase pathway phospho-S6 level changes – cell-based, A549, cytoblot, luminescence, serum-stimulated, primary screen (AID 1158); details: 5 h, higher = more signal;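 also: serum-stimulated A549 lung adenocarcinoma cells; signal is phosphorylated S6 detected by cytoblot immunostaining with HRP secondary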
[8] = target: NADPH oxidase 2 (Homo sapiens) (UniProt P04839); experiment: compounds shifting NOX2 Amplex Red fluorescence – cell-based, HEK293-NOX2, PMA-stimulated, NOX inhibitor project, primary screen (AID 1159); details: 45 min, higher = more signal, called active from +8 up or from −8 down; also: test concentration not given here
[9] = target: NADPH oxidase 4 (Homo sapiens) (UniProt Q9NPH5); experiment: compounds shifting NOX4 Amplex Red fluorescence – cell-based, HEK293-NOX4, tetracycline-induced, NOX inhibitor project, primary screen (AID 1160); details: HEK293-NOX4, Amplex Red H2O2 fluorescence, 45 min; higher = more signal, called active from +8 up or from −8 down
[10] = target: NADPH oxidase 5 (Homo sapiens) (UniProt Q96PH1); experiment: compounds shifting NOX5 Amplex Red fluorescence – cell-based, HEK293-NOX5, NOX inhibitor project, primary screen (AID 1161); details: HEK293-NOX5, ionomycin, 45 min, higher = more signal
Chain of NADPH oxidase 5 (Homo sapiens) (Q96PH1 whole entry, looked up): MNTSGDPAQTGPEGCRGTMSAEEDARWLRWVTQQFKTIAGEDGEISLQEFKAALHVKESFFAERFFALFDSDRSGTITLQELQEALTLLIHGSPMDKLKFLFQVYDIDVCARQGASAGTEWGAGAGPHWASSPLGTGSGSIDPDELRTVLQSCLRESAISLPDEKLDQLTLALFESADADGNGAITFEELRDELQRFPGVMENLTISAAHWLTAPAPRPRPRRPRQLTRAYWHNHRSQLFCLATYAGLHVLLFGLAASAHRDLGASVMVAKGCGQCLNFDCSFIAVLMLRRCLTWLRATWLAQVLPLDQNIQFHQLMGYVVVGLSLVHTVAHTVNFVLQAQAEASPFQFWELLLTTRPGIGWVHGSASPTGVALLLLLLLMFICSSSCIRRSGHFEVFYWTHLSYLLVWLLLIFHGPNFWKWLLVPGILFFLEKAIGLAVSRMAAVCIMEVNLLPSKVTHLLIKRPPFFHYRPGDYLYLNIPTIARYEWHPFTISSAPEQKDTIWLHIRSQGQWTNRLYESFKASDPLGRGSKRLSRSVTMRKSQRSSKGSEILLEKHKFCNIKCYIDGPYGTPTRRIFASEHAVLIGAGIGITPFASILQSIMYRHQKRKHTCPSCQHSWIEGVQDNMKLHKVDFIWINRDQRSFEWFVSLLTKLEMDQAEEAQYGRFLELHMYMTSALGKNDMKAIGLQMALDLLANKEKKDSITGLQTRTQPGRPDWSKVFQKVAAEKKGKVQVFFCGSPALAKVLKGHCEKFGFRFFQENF

Chain of NADPH oxidase 2 (Homo sapiens) (P04839 whole entry, looked up): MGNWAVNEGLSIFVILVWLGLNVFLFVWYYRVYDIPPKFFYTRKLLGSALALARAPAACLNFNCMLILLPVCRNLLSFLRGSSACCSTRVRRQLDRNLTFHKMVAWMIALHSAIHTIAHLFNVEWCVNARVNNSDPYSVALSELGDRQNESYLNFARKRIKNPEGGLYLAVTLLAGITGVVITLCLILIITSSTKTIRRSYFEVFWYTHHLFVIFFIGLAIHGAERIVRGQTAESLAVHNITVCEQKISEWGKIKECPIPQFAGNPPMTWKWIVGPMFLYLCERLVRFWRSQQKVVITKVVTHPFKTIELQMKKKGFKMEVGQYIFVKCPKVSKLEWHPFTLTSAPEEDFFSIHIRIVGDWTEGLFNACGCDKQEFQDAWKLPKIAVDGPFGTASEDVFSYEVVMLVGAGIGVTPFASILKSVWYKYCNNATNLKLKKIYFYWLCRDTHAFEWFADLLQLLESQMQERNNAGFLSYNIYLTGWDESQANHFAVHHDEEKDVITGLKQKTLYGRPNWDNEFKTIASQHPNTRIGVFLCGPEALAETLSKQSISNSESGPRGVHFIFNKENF
Chain of NADPH oxidase 4 (Homo sapiens) (Q9NPH5 whole entry, looked up): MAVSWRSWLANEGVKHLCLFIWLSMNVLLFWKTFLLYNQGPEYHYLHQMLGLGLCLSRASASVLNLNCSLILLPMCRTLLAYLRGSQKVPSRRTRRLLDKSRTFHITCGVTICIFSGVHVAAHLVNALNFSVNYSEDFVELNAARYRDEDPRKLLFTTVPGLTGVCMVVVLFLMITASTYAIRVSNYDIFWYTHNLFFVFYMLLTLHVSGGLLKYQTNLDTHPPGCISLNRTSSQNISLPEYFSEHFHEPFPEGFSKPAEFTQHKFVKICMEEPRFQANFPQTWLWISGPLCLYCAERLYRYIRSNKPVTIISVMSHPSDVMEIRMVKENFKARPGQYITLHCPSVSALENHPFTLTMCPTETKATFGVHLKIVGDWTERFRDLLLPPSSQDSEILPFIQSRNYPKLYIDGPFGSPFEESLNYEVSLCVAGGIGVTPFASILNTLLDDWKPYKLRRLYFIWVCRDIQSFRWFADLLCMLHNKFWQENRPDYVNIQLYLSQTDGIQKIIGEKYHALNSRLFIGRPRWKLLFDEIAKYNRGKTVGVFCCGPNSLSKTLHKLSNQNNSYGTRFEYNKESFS

Structure (SMILES)	z-score [1]	composite z-score [2]	z-score [3]	z-score [4]	z-score [5]	z-score [6]	z-score [7]	z-score [8]	z-score [9]	z-score [10]
O=C1C2C=CC(C(O)c3cccc4ccccc34)N(Nc3ccccc3F)C2C(=O)N1c1ccccc1 (stereo not given)	-0.875 (inactive)	0.419	3.49 (inactive)	1.34 (inactive)	-0.481 (inactive)	1.05 (inactive)	-0.607	-0.26 (inactive)	-2.65 (inactive)	-1.21
C=C[C@H](CO[Si](CC)(CC)CC)N(Cc1ccc(OC(C)=O)c(OC)c1)S(=O)(=O)c1ccc(Br)cc1	0.719 (inactive)	0.698	-0.0878 (inactive)	-0.231 (inactive)	-0.738 (inactive)	-1.39 (inactive)	0.674	-2 (inactive)	-0.928 (inactive)	-1.27
O=C1O[C@@H](c2ccccc2)[C@@H](c2ccccc2)N2[C@@H](c3ccccc3OCCO)[C@]3(C(=O)Nc4ccccc43)[C@@H](C(=O)Nc3nc4ccccc4s3)[C@H]12	0.533 (inactive)	1.14	2.02 (inactive)	1.59 (inactive)	0.0197 (inactive)	-1.52 (inactive)	1.53	0.188 (inactive)	-0.547 (inactive)	-1.6
O=C(CS)NCCCCCCNC(=O)[C@@H]1C[C@@H]2C(=O)N[C@@H](Cc3ccccc3)C(=O)N2[C@@H]1c1cccc(OCCO)c1	-0.92 (inactive)	-0.073	4.39 (inactive)	0.198 (inactive)	0.839 (inactive)	0.0799 (inactive)	-0.775	1.75 (inactive)	0.728 (inactive)	-0.131
O=C1N(Cc2ccccc2)c2ccccc2[C@@H]2OC(c3ccc(OCCCO)cc3)=N[C@]12CCS(=O)(=O)c1ccccc1	-0.355 (inactive)	0.387	24.7 (active)	13.3 (active)	1.79 (inactive)	1.57 (inactive)	0.0582	0.22 (inactive)	1.32 (inactive)	1.96
Oc1ccc2cc[n+](Cc3sc4ccccc4c3Cl)cc2c1	-0.669 (inactive)	0.248	1.52 (inactive)	0.109 (inactive)	1.52 (inactive)	0.352 (inactive)	0.0138	-0.121 (inactive)	-1.23 (inactive)	-0.1
C=CCC(OC(C)=O)[C@@H]1[C@@H](N(Cc2ccc(-c3ccccc3)cc2)C(=O)Cc2ccc(OC)cc2)c2cc(OCCCO)ccc2N1C(=O)Cc1ccc2ccccc2c1 (stereo not given in full)	-0.59 (inactive)	-0.0654	0.747 (inactive)	0.314 (inactive)	0.198 (inactive)	0.186 (inactive)	-0.185	0.304 (inactive)	1.09 (inactive)	1.35
C=C(C)[C@@H]1CC=C(C(O)C2C=CC3C(=O)N(C)C(=O)C3N2Nc2ccccc2)CC1 (stereo not given in full)	-1.54 (inactive)	0.42	1.89 (inactive)	0.344 (inactive)	0.683 (inactive)	1.59 (inactive)	-0.549	-1.1 (inactive)	-2.76 (inactive)	-2.23
C=C(CC1([C@@H](NP(=O)(c2ccccc2)c2ccccc2)[C@H]2C[C@@H]2CCCC)CC1)c1ccccc1	-1.67 (inactive)	0.568	0.579 (inactive)	0.495 (inactive)	2.62 (inactive)	0.935 (inactive)	0.534	-0.538 (inactive)	-0.988 (inactive)	-2.95
CCCCN1CC=CC23O[C@@H]4C=CCCOC(=O)C4[C@H]2C(=O)N(CCCCCCO)[C@@H]3C1=O (stereo not given in full)	-0.288 (inactive)	-0.147	0.371 (inactive)	0.491 (inactive)	0.711 (inactive)	0.258 (inactive)	-0.493	1.24 (inactive)	-0.13 (inactive)	1.85
Cc1ccccc1C(O)C1C=CC2C(=O)N(c3ccccc3)C(=O)C2N1Nc1ccc(C(C)C)cc1 (stereo not given)	-1.6 (inactive)	0.317	1.85 (inactive)	1.05 (inactive)	0.918 (inactive)	0.974 (inactive)	-0.405	-1.22 (inactive)	-4.14 (inactive)	-4.42
COC(=O)[C@@]1(Cc2ccc(OC)cc2)[C@H]2c3cc(C(=O)N(C)C)n(Cc4ccc(S(C)(=O)=O)cc4)c3C[C@H]2CN1C(=O)c1ccccc1	-0.752 (inactive)	1.06	1.85 (inactive)	0.451 (inactive)	0.954 (inactive)	-0.336 (inactive)	4.44	1.04 (inactive)	1.74 (inactive)	-3.36
CCOC(=O)[C@H]1C/C=C/C[C@H](C(=O)OCC)C(=O)O[C@H]2[C@@H](OC)O[C@H](CO)[C@@H](OC(=O)c3c(OC)cccc3OC)[C@@H]2OC1=O	-0.664 (inactive)	0.446	13.5 (active)	2.34 (inactive)	-0.083 (inactive)	1.2 (inactive)	0.122	-3.32 (inactive)	-0.754 (inactive)	-3.76
C=CCC(OC(C)=O)[C@@H]1[C@@H](N(Cc2ccc(-c3ccccc3)cc2)C(=O)c2ccc(-c3ccccc3)cc2)c2cc(OCCCO)ccc2N1C(=O)Cc1ccc2ccccc2c1 (stereo not given in full)	-0.706 (inactive)	0.155	0.05 (inactive)	0.129 (inactive)	-0.472 (inactive)	0.408 (inactive)	-0.309	0.795 (inactive)	1 (inactive)	0.532
C=C(/C(=C/C[C@H](OC(C)=O)c1ccc(CO)o1)c1cc(C(=O)OC)ccc1OC)C(C)C	0.376 (inactive)	-0.0559	2.48 (inactive)	-1.22 (inactive)	2.6 (inactive)	-2.17 (inactive)	2.41	-1.66 (inactive)	-1.85 (inactive)	-2.34
CC(C)CNC(=O)[C@@]1(Cc2ccccc2I)c2ccccc2C(=O)N(C2CCCCC2)[C@H]1c1ccc(CO)cc1	-0.664 (inactive)	0.257	3.85 (inactive)	0.198 (inactive)	2.26 (inactive)	0.183 (inactive)	-0.141	-0.394 (inactive)	0.839 (inactive)	0.184
O=C1OCCC/C=C\[C@H]2OC34C=CCN(Cc5ccccc5)C(=O)[C@H]3N(CCCO)C(=O)[C@@H]4C12 (stereo not given in full)	0.616 (inactive)	0.042	1.21 (inactive)	0.486 (inactive)	-0.0156 (inactive)	0.211 (inactive)	-0.506	1.76 (inactive)	-1.71 (inactive)	2.38
C=CCC(OC(C)=O)[C@@H]1[C@@H](N(Cc2cc3ccccc3o2)C(=O)c2cccc3ccccc23)c2cc(OCCCO)ccc2N1C(=O)c1ccc(-c2ccccc2)cc1 (stereo not given in full)	1.45 (inactive)	0.0341	1.01 (inactive)	0.0907 (inactive)	0.358 (inactive)	0.554 (inactive)	0.332	0.52 (inactive)	-1.87 (inactive)	-2.43
COC(=O)[C@@]1(Cc2ccc(OC)cc2)[C@@H]2C(=CC(=O)[C@H]2CC(=O)C(=O)N2CCCC2)CN1C(=O)c1ccccc1	-0.97 (inactive)	0.114	5.48 (inactive)	0.368 (inactive)	1.51 (inactive)	1.18 (inactive)	0.0866	0.143 (inactive)	1.54 (inactive)	1.14
COCCOC(=O)N1C(=O)[C@@]2(c3ccccc31)[C@H](C(=O)N1CCc3cc(OC)c(OC)cc3C1)[C@H]1C(=O)O[C@H](c3ccccc3)[C@H](c3ccccc3)N1[C@@H]2c1ccc(OCCO)cc1	1.12 (inactive)	0.18	5.69 (inactive)	1.85 (inactive)	0.757 (inactive)	0.983 (inactive)	0.0824	0.238 (inactive)	0.974 (inactive)	1.19
C=CCOC(=O)[C@H]1[C@@H]2C(=O)O[C@@H](c3ccccc3)[C@@H](c3ccccc3)N2[C@@H](c2ccc(OCCOC(=O)[C@H]3C[C@H]4C(=O)N[C@@H](CCCC[N+](C)(C)C)C(=O)N4[C@H]3c3ccc(O)cc3)cc2)[C@]12C(=O)Nc1ccc(I)cc12	-0.535 (inactive)	0.275	3.9 (inactive)	1.69 (inactive)	-3.16 (inactive)	0.278 (inactive)	-0.519	0.595 (inactive)	0.72 (inactive)	0.895
COC(=O)[C@@]1(CCS(=O)(=O)c2ccccc2)N=C(c2ccc(OCCCO)cc2)O[C@H]1c1ccccc1CN=[N+]=[N-]	-0.146 (inactive)	0.365	19.6 (active)	3.74 (inactive)	1.26 (inactive)	1.33 (inactive)	0.208	-0.899 (inactive)	0.495 (inactive)	-0.807
C=CCOC(=O)[C@H]1[C@@H]2C(=O)O[C@@H](c3ccccc3)[C@@H](c3ccccc3)N2[C@@H](c2ccc(OCCOC(=O)[C@H]3C[C@H]4C(=O)N[C@@H](CCCCN(C)C)C(=O)N4[C@H]3c3ccc(O)cc3)cc2)[C@]12C(=O)Nc1ccc(I)cc12	-0.635 (inactive)	0.461	5.21 (inactive)	1.13 (inactive)	-0.286 (inactive)	0.522 (inactive)	-0.236	2.18 (inactive)	1.06 (inactive)	1.72
